Results taken from PubChem BioAssay.
A number with no mark means an inactive call. For some of these results: Entries with a potency or affinity are not part of this list. The source made the active and inactive calls. Unless noted, no rule for the calls is given here.

Experiments:
[1] = antimalarial activity against Dd2 strain (AID 2302;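 active = growth inhibition above 50% at the single 2 µM test dose, taken to imply half-maximal potency below 2 µM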;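 also: 0% = DMSO untreated growth and 100% = chloroquine plus artemisinin killed control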); conditions: P. falciparum Dd2 in RBCs, LDH growth readout, 72 h; at 2 µM; active compounds read high
[2] = HepG2 cytotoxicity, primary screen, cytotoxicity control for P. falciparum antimalarial project, cell-based, ATP luminescence (AID 2303;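 active = inhibition above 50%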;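 also: 0% = DMSO wells and 100% = digitonin-killed cells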); conditions: HepG2 viability, 24-48 h, at 10 µM, active compounds read high
[3] = target: L-lactate dehydrogenase (Plasmodium falciparum (isolate CDC / Honduras)) (UniProt Q27743); test: PfLDH activity inhibition – cell lysate, 3D7 strain, counter-screen for P. falciparum growth inhibition project (AID 2304);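 also: 0% = vehicle and 100% = reference inhibitor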; conditions: P. falciparum 3D7 crude extract, LDH APAD/NBT absorbance; at 2 µM; active compounds read high
Chain of L-lactate dehydrogenase (Plasmodium falciparum (isolate CDC / Honduras)) (Q27743 whole entry, looked up): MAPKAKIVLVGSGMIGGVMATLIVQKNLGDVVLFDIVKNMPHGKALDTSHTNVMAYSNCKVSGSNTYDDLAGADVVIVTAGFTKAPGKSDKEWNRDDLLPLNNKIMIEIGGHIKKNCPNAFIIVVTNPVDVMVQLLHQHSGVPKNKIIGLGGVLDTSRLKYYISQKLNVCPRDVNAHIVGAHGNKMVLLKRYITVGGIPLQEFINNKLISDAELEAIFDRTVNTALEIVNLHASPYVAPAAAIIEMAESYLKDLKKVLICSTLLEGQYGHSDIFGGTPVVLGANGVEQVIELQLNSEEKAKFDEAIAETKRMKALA

[4] = inhibition of 3D7 malaria parasite growth – strain 3D7 (AID 2306);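 also: 0% = DMSO wells and 100% = chloroquine plus artemisinin control wells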; conditions: P. falciparum 3D7 erythrocytic growth, LDH absorbance, 72 h; at 2 µM; active compounds read high
[5] = target: Calcium-dependent protein kinase 1 (Plasmodium falciparum (isolate 3D7)) (UniProt P62344); test: PfCDPK1 kinase inhibitors, biochemical, TCAMS library (AID 1159585; cut-off not given, nearly all actives have IC50 up to about 0.98 µM;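 also: inhibitors leave more ATP so luminescence rises with inhibition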); conditions: recombinant PfCDPK1, Kinase-Glo ATP depletion luminescence
Chain of Calcium-dependent protein kinase 1 (Plasmodium falciparum (isolate 3D7)) (P62344 whole entry, looked up): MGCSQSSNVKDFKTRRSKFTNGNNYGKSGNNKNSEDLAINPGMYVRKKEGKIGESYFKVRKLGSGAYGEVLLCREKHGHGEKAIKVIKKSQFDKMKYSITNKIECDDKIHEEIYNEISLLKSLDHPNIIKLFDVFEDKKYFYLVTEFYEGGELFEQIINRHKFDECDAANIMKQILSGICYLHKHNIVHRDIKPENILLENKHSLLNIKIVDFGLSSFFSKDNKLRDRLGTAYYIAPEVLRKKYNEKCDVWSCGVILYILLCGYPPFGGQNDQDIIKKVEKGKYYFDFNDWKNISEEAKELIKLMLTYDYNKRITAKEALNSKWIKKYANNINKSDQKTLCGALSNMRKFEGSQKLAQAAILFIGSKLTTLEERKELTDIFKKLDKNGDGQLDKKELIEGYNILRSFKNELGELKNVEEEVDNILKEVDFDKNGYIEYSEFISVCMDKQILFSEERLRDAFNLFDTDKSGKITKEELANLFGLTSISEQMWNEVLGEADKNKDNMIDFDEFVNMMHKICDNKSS

[6] = target: Plasmodium falciparum protein kinase 6 (PK6, PF3D7_1337100) (UniProt Q8IDW1); test: PfPK6 kinase inhibitors, biochemical, TCAMS library (AID 1159586); conditions: recombinant PfPK6, Kinase-Glo ATP depletion luminescence
Chain of Plasmodium falciparum protein kinase 6 (PK6, PF3D7_1337100) (Q8IDW1 1-305): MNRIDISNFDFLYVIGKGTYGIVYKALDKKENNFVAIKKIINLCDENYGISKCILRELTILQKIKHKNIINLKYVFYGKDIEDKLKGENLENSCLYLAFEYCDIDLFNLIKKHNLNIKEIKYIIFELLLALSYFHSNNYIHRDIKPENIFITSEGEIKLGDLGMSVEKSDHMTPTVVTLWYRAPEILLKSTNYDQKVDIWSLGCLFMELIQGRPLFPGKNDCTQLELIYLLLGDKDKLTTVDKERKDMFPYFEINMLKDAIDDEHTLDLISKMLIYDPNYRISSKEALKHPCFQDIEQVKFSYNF

[7] = target: Protein kinase 7 (PK7), Plasmodium falciparum 3D7 (PF3D7_0213400) (UniProt Q7YTF7); test: inhibition of Plasmodium PK7 catalytic activity – biochemical, TCAMS antimalarial set, Kinase-Glo luminescence (AID 1159587); conditions: recombinant PfPK7, Kinase-Glo ATP depletion luminescence
Chain of Protein kinase 7 (PK7), Plasmodium falciparum 3D7 (PF3D7_0213400) (Q7YTF7 1-343): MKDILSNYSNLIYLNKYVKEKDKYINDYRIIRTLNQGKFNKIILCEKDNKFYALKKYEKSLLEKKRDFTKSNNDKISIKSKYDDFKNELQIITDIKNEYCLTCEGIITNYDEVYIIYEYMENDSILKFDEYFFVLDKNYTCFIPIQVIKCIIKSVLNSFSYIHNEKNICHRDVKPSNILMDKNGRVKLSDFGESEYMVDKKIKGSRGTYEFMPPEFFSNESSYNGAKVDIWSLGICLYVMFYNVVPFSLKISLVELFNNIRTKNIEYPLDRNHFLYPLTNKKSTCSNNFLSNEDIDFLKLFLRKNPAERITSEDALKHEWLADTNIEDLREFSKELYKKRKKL

[8] = target: Calcium-dependent protein kinase 4 (Plasmodium falciparum (isolate 3D7)) (UniProt Q8IBS5); test: PfCDPK4 kinase inhibitors, biochemical, TCAMS library (AID 1159588; cut-off not given, nearly all actives have IC50 up to about 0.91 µM); conditions: recombinant PfCDPK4, Kinase-Glo ATP depletion luminescence
Chain of Calcium-dependent protein kinase 4 (Plasmodium falciparum (isolate 3D7)) (Q8IBS5 whole entry, looked up): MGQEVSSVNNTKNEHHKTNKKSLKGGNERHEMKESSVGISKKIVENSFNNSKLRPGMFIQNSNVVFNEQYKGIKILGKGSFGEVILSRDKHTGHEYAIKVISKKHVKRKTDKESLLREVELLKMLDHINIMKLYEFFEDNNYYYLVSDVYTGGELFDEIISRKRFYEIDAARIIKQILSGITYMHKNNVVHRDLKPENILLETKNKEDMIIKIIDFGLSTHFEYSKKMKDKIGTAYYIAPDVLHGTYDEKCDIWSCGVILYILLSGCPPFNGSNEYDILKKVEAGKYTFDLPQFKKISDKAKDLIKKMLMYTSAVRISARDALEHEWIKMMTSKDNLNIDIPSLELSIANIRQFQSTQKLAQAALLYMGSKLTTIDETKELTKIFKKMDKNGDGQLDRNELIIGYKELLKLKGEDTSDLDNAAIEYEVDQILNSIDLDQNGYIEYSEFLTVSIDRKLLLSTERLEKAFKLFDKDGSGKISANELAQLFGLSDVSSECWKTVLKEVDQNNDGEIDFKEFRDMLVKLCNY

Row | SMILES | growth inhibition [1] | inhibition [2] [%] | inhibition [3] [%] | growth inhibition [4] | outcome [5] | outcome [6] | outcome [7] | outcome [8]
1 | Cc1cc(NN=Cc2ccc([N+](=O)[O-])cc2)c2ccc(F)cc2n1 | 22% | -3 | 0 | 101% (active) | inactive | inactive | inactive | inactive
2 | O=c1c(Br)c(C(F)(F)F)[nH]c2ccc(Oc3ccccc3)cc12 | 17% | 6 | 0 | 91% (active) | inactive | inactive | inactive | inactive
3 | COc1ccc2nccc([C@@H](O)CN3CCC(NC(=O)C(c4cc5ccccc5o4)N4CCN(C(c5ccccc5)c5ccccc5)CC4)CC3)c2c1 (stereo not given in full) | 100% (active) | 18 | -4 | 100% (active) | inactive | inactive | inactive | inactive
4 | CCOC(=O)Nc1cc(-c2csc(N=C(N)N)n2)cc([N+](=O)[O-])c1 | 88% (active) | 12 | -8 | 101% (active) | inactive | inactive | inactive | inactive
5 | Cc1c(CNCCCNc2cc(=O)c3ccccc3[nH]2)sc(C(F)F)c1Br | 29% | 0 | 5 | 98% (active) | inactive | inactive | inactive | inactive
